Out of some 5,500 compounds screened, about 2,000 (36%) were called active. Roughly 18% stayed inconclusive and do not appear here. Cut-off read from the data, not from the text of the source: active = normalized growth mostly below about 0.91 (no sharp cut-off); inconclusive = no clear call, values can overlap the other calls; inactive = mostly above about 0.92. Some of the results follow.
Assay: chemical genetic growth profiling, strain panel (AID 1159580);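 note: tested at 20 µM; growth read once vehicle control cultures reached saturation at 30 °C; 1 = growth at the plate median or of vehicle wells; lower values mean less growth of the strain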
Conditions: S. cerevisiae deletion strains, growth OD

Measured: normalized growth

CC(C)(O)[C@@H]1Cc2cc3ccc(=O)oc3cc2O1
inactive: locus YBR021W, strain FUR4, hits give low values 1.03 | locus YBR229C, strain ROT2, hits give low values 1 | locus YCL029C, strain bik1, hits give low values 1.01 | locus YDL035C, strain GPR1, hits give low values 1.02 | locus YDL074C, strain BRE1, hits give low values 1.04 | locus YDL101C, strain DUN1, hits give low values 1.01 | locus YDL134C, strain PPH21, hits give low values 1 | locus YDL185W, strain tfp1, hits give low values 1.02 | locus YDL192W, strain arf1, hits give low values 1.03 | locus YDR101C, strain arx1, hits give low values 1 | locus YDR150W, strain NUM1, hits give low values 1 | locus YDR162C, strain NBP2, hits give low values 0.989 | locus YDR318W, strain mcm21, hits give low values 1.01 | locus YDR388W, hits give low values 1.01 | locus YDR502C, strain sam2, hits give low values 1.04 | locus YEL061C, strain CIN8, hits give low values 1 | locus YER110C, hits give low values 1.01 | locus YER155C, strain BEM2, hits give low values 1 | locus YER167W, strain BCK2, hits give low values 1.02 | locus YGL078C, strain dbp3, hits give low values 1.01 | locus YGL086W, strain mad1, hits give low values 1.03 | locus YGL248W, strain PDE1, hits give low values 1.01 | locus YGR078C, strain PAC10, hits give low values 1 | locus YGR135W, strain pre9, hits give low values 0.996 | locus YGR229C, strain SMI1, hits give low values 1.04 | locus YGR252W, strain gcn5, hits give low values 0.991 | locus YHR030C, strain SLT2, hits give low values 1.01 | locus YHR079C, strain IRE1 (second series), hits give low values 1 | locus YHR094C, strain hxt1, hits give low values 1.01 | locus YHR129C, strain ARP1, hits give low values 1.01 | locus YHR200W, strain rpn10, hits give low values 1.03 | locus YIL066C, strain RNR3, hits give low values 1.01 | locus YIL073C, strain SPO22, hits give low values 1.02 | locus YIL125W, strain kgd1, hits give low values 1.02 | locus YIR030C, strain dcg1, hits give low values 1.02 | locus YJL095W, strain BCK1, hits give low values 1.03 | locus YJL134W, strain LCB3, hits give low values 1.02 | locus YJL168C, strain set2, hits give low values 1.03 | locus YJL187C, strain SWE1 (second series), hits give low values 1.01 | locus YJR043C, strain POL32, hits give low values 1.01 | locus YJR075W, strain HOC1, hits give low values 1.01 | locus YKL009W, strain mrt4, hits give low values 1.01 | locus YKL068W, hits give low values 1.02 | locus YKL085W, strain MDH1 (second series), hits give low values 1 | locus YKL085W, strain MDH1, hits give low values 1 | locus YKR001C, strain vps1, hits give low values 1.01 | locus YLR039C, strain RIC1, hits give low values 1.01 | locus YLR058C, strain SHM2, hits give low values 1.01 | locus YLR102C, strain apc9, hits give low values 1.02 | locus YLR262C, strain YPT6, hits give low values 0.995 | locus YLR268W, strain sec22, hits give low values 1.03 | locus YLR330W, strain CHS5, hits give low values 1.01 | locus YLR342W, strain FKS1 (second series), hits give low values 1.07 | locus YLR371W, strain rom2, hits give low values 1.02 | locus YLR418C, strain cdc73, hits give low values 0.989 | locus YML016C, strain PPZ1, hits give low values 1.01 | locus YML032C, strain rad52, hits give low values 1.02 | locus YML124C, strain tub3, hits give low values 1.02 | locus YMR078C, strain ctf18, hits give low values 1.03 | locus YMR223W, strain ubp8, hits give low values 0.997 | locus YMR307W, strain GAS1, hits give low values 1.1 | locus YNL067W, strain RPL9B, hits give low values 0.999 | locus YNL128W, strain TEP1, hits give low values 1.02 | locus YNL233W, strain BNI4, hits give low values 1.02 | locus YNL250W, strain rad50, hits give low values 1 | locus YNL271C, strain bni1, hits give low values 1 | locus YNL298W, strain CLA4, hits give low values 1.01 | locus YNL307C, strain MCK1, hits give low values 1.03 | locus YNL322C, strain KRE1, hits give low values 1.01 | locus YNR052C, strain pop2, hits give low values 1.01 | locus YOL012C, strain htz1 1.44 | locus YOL147C, strain pex11, hits give low values 1.01 | locus YOR061W, strain CKA2, hits give low values 1.01 | locus YOR069W, strain VPS5, hits give low values 1.01 | locus YOR136W, strain idh2, hits give low values 1.02 | locus YOR144C, strain elg1, hits give low values 1 | locus YOR184W, strain ser1, hits give low values 1 | locus YOR316C, strain cot1, hits give low values 1.05 | locus YPL241C, strain CIN2, hits give low values 1.01 | locus YPR119W, strain clb2, hits give low values 1.02 | locus YPR141C, strain kar3, hits give low values 1.01 | locus YPR163C, strain tif3, hits give low values 1.01 | locus YPR167C, strain met16, hits give low values 1.03 | strain wtn01, hits give low values 1.05

Source: PubChem BioAssay AID1159580 (chemical genetic matrix, 2015)
